Laboratory results as given in PubChem BioAssay (NCI).
Compounds without any hit were thinned out: in the full panel of roughly 79,000, 15% have a hit. A number with no mark means an inactive call. The source made the active and inactive calls. No stated cut-off is given here; in the data, active means growth inhibition above about 70%; inactive means the rest.

What was measured:
[1] = NCI Yeast Anticancer Drug Screen. Data for the rad50 strain (AID 155);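 further: 0% = growth of vehicle-only cultures of the same strain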; conditions: S. cerevisiae rad50 strain growth inhibition, active compounds read high; at 50.0 µM unless noted
How it was run: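 Vehicle-treated cultures provide the reference for the growth inhibition reported for compound-exposed, repair-deficient yeast.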

[2] = NCI Yeast Anticancer Drug Screen. Data for the mec2-1 strain (AID 157); conditions: S. cerevisiae mec2-1 strain, active compounds read high; at 50.0 µM unless noted
How it was run: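 Compounds were applied to mec2-1 yeast cells. Their growth was then compared with that of vehicle-treated cultures to give growth inhibition.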

[3] = NCI Yeast Anticancer Drug Screen. Data for the sgs1 mgt1 strain (AID 161);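 further: 0% = growth of cultures given vehicle only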; conditions: S. cerevisiae sgs1 mgt1 strain, active compounds read high; at 50.0 µM unless noted
How it was run: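 Compounds are added to genetically altered yeast, and growth is compared with cultures given vehicle alone to give percent inhibition.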

[4] = NCI Yeast Anticancer Drug Screen. Data for the cln2 rad14 strain (AID 165);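 further: 0% = growth equal to vehicle treated cultures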; conditions: S. cerevisiae cln2 rad14 strain, active compounds read high; at 50.0 µM unless noted
How it was run: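 Strain: cln2 rad14 yeast, altered in cell cycle control and DNA damage repair. Read-out: growth inhibition vs vehicle.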

[5] = NCI Yeast Anticancer Drug Screen. Data for the bub3 strain (AID 167); conditions: S. cerevisiae bub3 mutant strain, active compounds read high; at 50.0 µM unless noted
How it was run: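 Mutant yeast screening strain plus compound; vehicle-treated cultures serve as the 0% inhibition reference.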

[6] = NCI Yeast Anticancer Drug Screen. Data for the mlh1 rad18 strain (AID 175); conditions: S. cerevisiae mlh1 rad18 strain growth inhibition, active compounds read high; at 50.0 µM unless noted
How it was run: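 A repair-deficient yeast strain is exposed to test compound, and growth is scored relative to vehicle-treated controls.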

| Structure (SMILES) | growth inhibition [1] | growth inhibition [2] | growth inhibition [3] | growth inhibition [4] | growth inhibition [5] | growth inhibition [6] |
| --- | --- | --- | --- | --- | --- | --- |
| S=C(c1ccco1)N1CCOCC1 | 14.8% | 12% | 25.1% | 12.7% | 16.2% | 10.8% |
| O=C1OC(C2OC(=O)C(=O)C2C2CCCCCCC2=O)C(C2CCCCCCC2=O)C1=O (centres undefined) | 45.5% | 9.15% | 29.4% | 32.9% | 39.2% | 26.4% |
| CCCCCCCC(=O)C1C(=O)OC(C)(C)OC1=O | 9.65% | -6.45% | -7.85% | 9.65% | -0.5% | -7.15% |
| Fc1c(F)c(-c2c(F)c(F)c(S)c(F)c2F)c(F)c(F)c1S | -1.15% | 3.75% | 21.3% | 3.05% | 0.7% | -21.9% |
| CC1(C)N=C(Oc2cc(Cl)cc(Cl)c2)NC(=S)N1 | 11.8% | -8.3% | 24% | 21.2% | 7% | 24% |
| O=C(O)CCC1NC(/C(=C/c2ccccc2O)NC(=O)c2ccccc2)OC1=O (centres undefined) | -0.75% | -8.1% | -14.1% | -19.1% | -8.25% | -16.1% |
| CCC(=O)OCC(CC(=O)NCCc1ccccc1)=NCCc1ccccc1 | 18.6% | -0.6% | 16.6% | 9.15% | 2.55% | 14.9% |
| Cc1nccn1C(/C(=N/O)c1ccccc1)c1ccccc1 (centres undefined) | -0.55% | 10.4% | -0.5% | 13.7% | 10.8% | 3.2% |
| OCc1ccc(Cl)c(Cl)c1 | -4.15% | -11.9% | 0.1% | 8.15% | 2.8% | 3.3% |
| NC1N=Nc2ccccc21 (centres undefined) | 0.05% | -5.95% | 13.3% | 4.3% | -1.6% | 41.3% |
| O=C1CN(CCN2CC(=O)N(CN3CCOCC3)C(=O)C2)CC(=O)N1CN1CCOCC1 | 9.55% | 3% | 2.6% | 3.8% | -16.1% | 83.9% (active) |
| COc1ccc(-c2cc(=O)c3c(O)c(OC)c(O)cc3o2)cc1O | 24.8% | 14.9% | 37.5% | 22.9% | 37.5% | 17.1% |
| CC1(C)CC(O)CC(C)(C)N1 | 2.9% | -8.7% | -1.6% | -2.6% | -1% | 1.9% |
| C[N+](C)(C)c1ccc2[nH]c3ccccc3c2c1 | 8.7% | -11.2% | 8.25% | -27.8% | -6.5% | 7.55% |
| c1ccc(N=c2sc3ccccc3nc2Nc2ccccc2)cc1 | 5.65% | -37.8% | -34.4% | -64.8% | -23.3% | -48.9% |
| Cc1cnc(N)cn1 (tested in a mixture with another compound) | -0.05% | -6% | 1.1% | -52.2% | 3.4% | 8.1% |
| O=C(c1ccc(Cl)cc1)c1ccccc1C(=O)c1ccc(Cl)cc1 | 0.8% | -12.1% | 6.6% | -4.45% | 23% | 15.1% |
| C/C=C(/I)CBr | 28.4% | 1.1% | 1.75% | 3.05% | 12.2% | 21.3% |
| CCOC(=O)c1ccc(NC(=O)Nc2ccc(F)cc2)cc1 | 3.5% | -0.5% | 1% | 12.5% | 32.5% | 5.55% |
| CC12CC[C@H](O)C(C)(C)[C@H]1CC[C@](C)(O)C2COc1ccc2ccc(=O)oc2c1 (some centres undefined) | 86.3% (active) | 75.2% (active) | 85.6% (active) | 37.1% | 76.3% (active) | 77.1% (active) |

| Structure (SMILES) | growth inhibition [1] | growth inhibition [2] | growth inhibition [3] | growth inhibition [4] | growth inhibition [5] | growth inhibition [6] |
| --- | --- | --- | --- | --- | --- | --- |
| O=[N+]([O-])c1ccc(N=Cc2ccc(N(CCF)CCF)cc2)cc1 | 6.9% | 15.9% | 16.1% | -60% | -9.2% | 10.9% |
| O=C(O)CC(CS(=O)O)C(=O)O (centres undefined) | -9.65% | -11.2% | -13.4% | 1.05% | 1.15% | -3.7% |
| CS(=O)(=O)c1ncc(Br)cn1 | 15.6% | -6.85% | 5.45% | 17.1% | 6.4% | 7.75% |
| Cc1ccc(-c2cc(-c3ccccc3)c(C#N)c(=O)n2C2OC(CO)C(O)C(O)C2O)cc1 (centres undefined) | -6.55% | -0.3% | 2.25% | 28.1% | 8.65% | 2.95% |
| C(/C=N/Nc1ccccc1)=N\Nc1ccccc1 | 24.1% | -8.15% | -0.65% | -3% | -9.85% | 8.8% |
| CC(C)OC(=O)Oc1cccc(OC(=O)OC(C)C)c1 | 3.15% | -28.8% | 2.15% | 6.95% | 8.5% | 9.3% |
| CC(=NCCCCN=C(C)c1cc(O)cc(Br)c1O)c1cc(O)cc(Br)c1O.[Co] | 17.9% | 17.9% | 12.3% | 6.45% | 2.1% | 24.4% |
| CCOC(=O)C(NC(=O)CC)(Nc1ccc(S(=O)(=O)Nc2nc(C)cc(C)n2)cc1)C(F)(F)F (centres undefined) | -5.6% | -3.4% | 8.55% | 21.6% | 2.5% | 7.65% |
| C[N+]1(CC(=O)c2ccc(Cl)cc2)CCOCC1 | 20.8% | 7.45% | 10.6% | -20.9% | 6.6% | 28.1% |
| O=C1NC(=S)N/C1=C\c1ccc(Cl)cc1 | -5.75% | -4.8% | 15% | -5.9% | -9.3% | -39.7% |
| NC(CSS(=O)(=O)O)=NCCCOCc1ccccc1 | 15.4% | 7% | 12.3% | 10% | 18.6% | -7.2% |
| CC(=O)c1ccc([N+](=O)[O-])[nH]1 | -16.4% | 23.1% | -32.9% | -3.8% | -3.95% | -5.1% |
| O=C(Cc1ccccc1)N/N=C(/c1nc2ccc([N+](=O)[O-])cc2[nH]c1=O)C(O)c1ccccc1Cl (centres undefined) | 0.8% | 2.6% | 6.8% | 2.2% | 5.7% | 16.1% |
| CCCCCCCCCCC1CC(=O)OC1=O (centres undefined) | 17.2% | 14.7% | 29.6% | 9.45% | 9.25% | 8.3% |
| OCC1=CC(O)C2C=COC(OC3OC(CO)C(O)C(O)C3O)C12 (centres undefined) | -15.9% | -24.6% | -19.1% | -6.45% | -32% | -31.1% |
| CCOC(=O)c1nc(N)nc(N)c1-c1ccc(Cl)cc1 | 3.6% | 10.7% | -3.4% | -4.9% | 15.6% | -1.2% |
| OC(CN1CCCC2CCCCC21)c1cc2c(c3ccccc13)CCCC2 (centres undefined) | 98.2% (active) | 96.7% (active) | 99.5% (active) | 93.7% (active) | 98.5% (active) | 99.5% (active) |
| O=C1CSC(c2ccc([N+](=O)[O-])cc2)N1c1ccc(-n2c(-c3ccccc3)nc3ccccc3c2=O)cc1 (centres undefined) | 2.5% | -10.2% | 15.2% | -10.5% | 30% | 13.2% |
| COc1cc(/C=C/c2ccc(N(C)C)cc2)oc(=O)c1 | 21.5% | 5.45% | 26.6% | 6.85% | 5.65% | 0.25% |
